From PubChem BioAssay (NCATS) come the findings set out here.

Test [1] deals with Cytochrome P450 3A7 (Homo sapiens) (UniProt P24462). The test is described as follows: Cytochrome P450 family 3 subfamily A member 7 (CYP3A7) small molecule antagonists: luciferase biochemical qHTS assay (AID 1963596). Further: on the % scale 0 is the no-effect control and ±100 the full control effect; nearly all actives have a fitted effect of over 40% in size. Summed up:
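In this luminescent screen, enzyme and proluciferin substrate meet test compound for 10 min before NADPH regeneration solution drives a 1 h room-temperature reaction; detection reagent halts turnover and luminescence is read 20 min later.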

Test [2] is described as follows: Viability qHTS for spleen associated tyrosine kinase inhibitor (SYKi) naive MV4-11 cells (AID 1963823). Further: nearly all actives have a fitted effect of over 40% in size. Further: potency means the concentration at half of the fitted maximal effect. Put shortly: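 Cells: MV4-11, SYK inhibitor naive, 500 per well. Treatment: library compounds, 72 hr, 37 C, 5% CO2. Read-out: CellTiter-Glo luminescence after 10 min RT.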
A short description of test [3]: Viability qHTS for spleen associated tyrosine kinase inhibitor (SYKi) drug resistant MV4-11 cells (AID 1963824). Further: nearly all actives have a fitted effect of over 35% in size. Further: potency means the concentration at half of the fitted maximal effect. Summed up: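 SYK-inhibitor-resistant MV4-11 AML cells were seeded at 500 per well onto compound and cultured 72 hours (37 °C, 5% CO2). CellTiter-Glo was then added, and after 10 min at room temperature, luminescence gave viability.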
Test [4] is described as follows: Cellular viability qHTS for adrenocortical cancer (ACC) cell line SW-13 (AID 1963989). Further: nearly all actives have a fitted effect of over 65% in size. Further: potency means the concentration at half of the fitted maximal effect.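 On activity (max response): cells grown in serum-free medium with ITS supplement; on the % scale 0 is the no-effect control and ±100 the full control effect.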 To be noted: SW-13 ACC cells viability, CellTiter-Glo, 48 h; activity (max response): stronger effect = lower value. Put shortly: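 SW-13 cells in ITS-supplemented serum-free DMEM were plated overnight, then exposed for 48 h at 37C to compound titrations (up to 46 uM final). Viability was read by CellTiter-Glo luminescence; four-parameter logistic fits gave IC50 and efficacy.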

A short description of test [5]: Cellular viability qHTS for adrenocortical cancer (ACC) cell line NCI-H295R (AID 1963990). Further: nearly all actives have a fitted effect of over 60% in size. Further: potency means the concentration at half of the fitted maximal effect.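 On activity change, negative = viability loss: 0% = DMSO only wells and -100% = full killing with cytotoxic reference compound.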 Summed up: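 Luminescent ATP read-out (CellTiter-Glo, 20 min RT) after 48 h drug exposure of NCI-H295R cells; a titration up to 46 uM final. Data normalized to doxorubicin (100% inhibition) and DMSO (0%); 4-parameter fit gives IC50, max response.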

The structures appear in SMILES notation. Values joined by “and” are separate entries in the source; they are usually repeats but may differ in a detail not shown here. Equal values may be shown once. Records with an inconclusive call do not appear. The source holds several records for some structures; these can differ, active in one and inactive in another. Active and inactive are the calls of the source. The call rests on the fitted dose curve; in most records, active means well fitted curve in the direction sought with a large enough effect; inconclusive means small, poorly fitted or top-dose-only effect, or another doubt; inactive means no such curve, though single readings can be large; an effect the other way counts as inactive or inconclusive. Where a SMILES comes first, the peptide text is derived from it.

Cytochrome P450 3A7 (Homo sapiens), sequence (P24462 whole entry, looked up): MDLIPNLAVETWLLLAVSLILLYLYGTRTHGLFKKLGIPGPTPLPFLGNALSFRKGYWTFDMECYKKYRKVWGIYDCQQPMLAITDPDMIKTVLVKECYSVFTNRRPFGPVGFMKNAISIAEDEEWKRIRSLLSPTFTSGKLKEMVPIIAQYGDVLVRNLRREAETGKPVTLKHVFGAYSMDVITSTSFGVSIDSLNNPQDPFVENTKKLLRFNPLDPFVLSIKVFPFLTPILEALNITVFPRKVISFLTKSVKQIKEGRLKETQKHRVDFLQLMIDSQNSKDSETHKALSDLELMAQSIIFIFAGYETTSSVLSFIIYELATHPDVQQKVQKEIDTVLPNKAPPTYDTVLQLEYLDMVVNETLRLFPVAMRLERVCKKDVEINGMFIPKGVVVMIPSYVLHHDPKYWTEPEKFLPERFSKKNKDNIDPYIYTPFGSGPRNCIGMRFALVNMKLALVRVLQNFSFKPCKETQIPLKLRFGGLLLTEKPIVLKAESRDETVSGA

On to `O=c1ccn([C@@H]2O[C@H](CO)[C@@H](O)[C@H]2O)c(=O)[nH]1`, for which the Potency entry in test [1], in test [2], in test [3] and in test [5] was “inactive” throughout. Also, the activity (max response) in test [4] is -5.6% (inactive).
As to `Oc1ccc(C(O)CNCCCCCCNCC(O)c2ccc(O)c(O)c2)cc1O` (stereo not given), the Potency result in test [1], in test [2], in test [3] and in test [5] was “inactive” in each case. In test [4], the activity (max response) is -8.39% (inactive).
For `CCCCCOC(=O)Nc1nc(=O)n([C@@H]2O[C@H](C)[C@@H](O)[C@H]2O)cc1F`, the Potency entry in test [1], in test [2], in test [3] and in test [5] was “inactive” throughout. For the same molecule, the activity (max response) in test [4] was 14.3% (inactive) and 14.2% (inactive).
Consider `COC(=O)c1cc(S(N)(=O)=O)ccc1OC`, for which the Potency entry in test [1], in test [2], in test [3] and in test [5] was “inactive” in each case. The activity (max response) in test [4] is 6.75% (inactive).
On to `Cc1cccc(C)c1OCC(C)N` (stereo not given), for which the Potency result in test [1], in test [2], in test [3] and in test [5] was “inactive” throughout. Also, the activity (max response) in test [4] was 2.1% (inactive).
For the molecule `C[N+](C)(C)CCCCCC[N+](C)(C)C`, the Potency entry in test [1], in test [2], in test [3] and in test [5] was “inactive” throughout. Besides, the activity (max response) in test [4] was 10.1% (inactive).
Turning to `Cc1cc2c(cc1CC(=O)c1sccc1S(=O)(=O)Nc1onc(C)c1Cl)OCO2`, the Potency result in test [1], in test [2], in test [3] and in test [5] was “inactive” each time. For the same molecule, the activity (max response) in test [4] was 2.25% (inactive) and -17.1% (inactive).
`C[n+]1ccccc1/C=N/O`: the Potency entry in test [1], in test [2], in test [3] and in test [5] was “inactive” throughout. In test [4], the activity (max response) is 3.67% (inactive).
Regarding `COc1cc2c(NC3CCN(CC4CCCCC4)CC3)nc(N3CCCN(C(C)C)CC3)nc2cc1OCCCN1CCCCC1`, the Potency entry in test [1] is “inactive”. In addition, the Potency in test [2] is 2.59 µM (active); in test [3], 3.66 µM (active); in test [4], 7.08 µM (active); in test [5], 22.4 µM (active).
Consider `C=C1[C@H](CO)[C@@H](O)C[C@@H]1n1cnc2c(=O)[nH]c(N)nc21`, for which the Potency entry in test [1], in test [3] and in test [5] was “inactive” throughout. Further, the Potency entry in test [2] is “inactive and 16.4 µM (active)”. In test [4], the activity (max response) was -5.41% (inactive).
For the molecule `Cc1cc(-c2cc(OC(=O)c3ccccc3)ccc2Cl)cc2nnc(Nc3ccc(OCCN4CCCC4)cc3)nc12`, the Potency entry in test [1] and in test [5] was “inactive” in each case. For the same molecule, the Potency is 2 µM (active) in test [2] and 1.59 µM (active) in test [3]. In test [4], the activity (max response) is 9.34% (inactive).
For the molecule `Cc1c(F)c(N2CCNC(C)C2)cc2c1c(=O)c(C(=O)O)cn2C1CC1` (stereo not given), the Potency result in test [1], in test [2], in test [3] and in test [5] was “inactive” in each case. Moreover, the activity (max response) in test [4] was -0.964% (inactive).
`CN(C)CCN(Cc1ccsc1)c1ccccn1`: the Potency entry in test [1], in test [2], in test [3] and in test [5] was “inactive” each time. The activity (max response) in test [4] was 6.67% (inactive).
In the case of `Cc1cccc(C)c1NC(=O)CC12CCCN1CCC2`, the Potency entry in test [1], in test [2], in test [3] and in test [5] was “inactive” in each case. Further, the activity (max response) in test [4] was 1.71% (inactive).
As to `CC(C)CCCC(C)N` (stereo not given), the Potency result in test [1], in test [2], in test [3] and in test [5] was “inactive” each time. The activity (max response) in test [4] is 3.28% (inactive).
In the case of `CN1CCN(C2CCN(C(=O)Nc3cc(Oc4ccc(NC(=O)C5(C(=O)Nc6ccc(F)cc6)CC5)c(F)c4)ccn3)CC2)CC1`, in test [1], the Potency result is “inactive”. Further, the Potency in test [2] is 65.1 nM (active) and 93.4 nM (active); in test [3], 116 nM (active) and 132 nM (active); in test [4] it was 28.2 µM (active); in test [5], 25.1 µM (active).
In the case of `COc1cc2[nH]c(=O)[nH]c(=O)c2cc1OC`, the Potency result in test [1], in test [2], in test [3] and in test [5] was “inactive” in each case. Also, the activity (max response) in test [4] was 11.4% (inactive).
As for `O=C(O)CP(=O)(O)O`, the Potency entry in test [1], in test [2], in test [3] and in test [5] was “inactive” in each case. In test [4], the activity (max response) is 1.41% (inactive).
Take `Cc1nnc(C(C)C)n1C1CC2CCC(C1)N2CC[C@H](NC(=O)C1CCC(F)(F)CC1)c1ccccc1` (stereo not given in full): the Potency entry in test [1], in test [2], in test [3] and in test [5] was “inactive” in each case. The activity (max response) in test [4] was 2.32% (inactive).
Consider `CC(=O)N[C@@H](CO)C(=O)N[C@@H](CC(=O)O)C(=O)N[C@@H](CCCCN)C(=O)N1CCC[C@H]1C(=O)O` (Ac-SDKP-OH), for which the Potency result in test [1], in test [2], in test [3] and in test [5] was “inactive” each time. The activity (max response) in test [4] was 0.638% (inactive).
`C/C=C1\[C@H]2C=C(C)C[C@]1(N)c1ccc(=O)[nH]c1C2`: the Potency entry in test [1], in test [2], in test [3] and in test [5] was “inactive” throughout. In addition, the activity (max response) in test [4] is 12.5% (inactive).
`COC(=O)/C=C(/C)N`: the Potency result in test [1], in test [3] and in test [5] was “inactive” throughout. Also, the Potency in test [2] was 16.8 µM (active). For the same molecule, in test [4], the activity (max response) is 13.3% (inactive).
Regarding `CN(N=O)C(=O)N[C@@H]1[C@@H](O)[C@H](O)[C@@H](CO)O[C@@H]1O`, the Potency result in test [1], in test [2], in test [3] and in test [5] was “inactive” each time. The activity (max response) in test [4] was 0.228% (inactive) and 12.5% (inactive).
Turning to `Cc1nn(Cc2ccccc2Cl)c(C)c1CN(C)CC(O)COc1ccc(Cl)cc1` (stereo not given), the Potency entry in test [1] is “inactive”. The Potency was 14.8 µM (active) in test [2], 7.42 µM (active) in test [3], 25.1 µM (active) in test [4] and 17.8 µM (active) in test [5].
Consider `N=C(N)N1CCc2ccccc2C1`, for which the activity change, negative = inhibition in test [1] was 2.18% [at 4.83 µM] (inactive). Further, the viability (% of control) in test [2] is 81.1% [at 4.97 µM] (inactive). Moreover, the viability, % of control in test [3] is 96.6% [at 4.97 µM] (inactive). Besides, the activity (max response) in test [4] was -5.8% (inactive). The activity change, negative = viability loss in test [5] is -6.61% [at 3.81 µM] (inactive).
